Source: PubChem BioAssay (National Center for Advancing Translational Sciences (NCATS))
Pf growth 48h – inhibits P. falciparum growth in the first generation, 48 h; P. falciparum luciferase growth in erythrocytes, 48 h; Potency, µM (highest dose often 28.7 µM), hits mostly inhibitors; actives 5.9% (n = 310,000); AID 504832
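A one-generation exposure of luciferase-tagged malaria parasites in RPMI 1640/Albumax erythrocyte culture, 37 C and 5% CO2. Inhibition is inferred from decreased luminescence after adding detection reagent.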
Pf growth 96h – inhibits malaria parasite growth, 96 h. actives 6.9% (n = 320,000). Potency, µM (series often up to 28.7 µM), hits mostly inhibitors. P. falciparum luciferase reporter growth, 96 h
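Two parasite generations (96 h, 37 C, 5% CO2) of compound exposure in infected erythrocytes (0.05% parasitemia, 2% hematocrit). Luciferase-reporter P. falciparum; decreased luminescence indicates inhibited growth, aimed at apicoplast-acting delayed death.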
Shiga toxin inh – blocks Shiga toxin action in Vero cells; Vero cells, Shiga toxin protein synthesis inhibition reporter; inhibition, % at 38.7 µM; actives 9.2% (n = 290,000); in the data active = inhibition mostly above about 28%, no sharp cut-off; inactive = mostly below about 43%
AMA1-RON2 inh – AMA1-RON2 (P. falciparum) interaction inhibition | AlphaScreen AMA1-biotinylated RON2 peptide binding | actives 0.2% (n = 360,000) | Potency, µM (highest dose often 58.2 µM), most hits filed as inhibitors; note: nearly all actives have a fitted effect of over 45% in size
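AMA1 (3D7) with his tag at 25 nM final met compounds first, then biotinylated RON2 peptide at 25 nM; detection used donor plus acceptor beads, 10 µg/mL apiece, read by AlphaScreen after 30 min at room temperature.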
SARS PLpro yeast – blocks SARS-CoV papain-like protease in a yeast assay. S. cerevisiae expressing SARS-CoV PLpro, growth rescue. actives 0.19% (n = 330,000). Potency, µM (top dose mostly 32.9 µM), hits mostly activators; calls by dose curve; note: nearly all actives have a fitted effect of over 55% in size
Cycloheximide cs – affects cycloheximide protein synthesis inhibition readout, counter-screen. cell reporter, cycloheximide protein synthesis inhibition counterscreen. max response, %. actives 12% (n = 300,000); in the data active = max response mostly above about 13%, no sharp cut-off; inactive = mostly below about 14%; note: read at 38.3 µM for the half of the compounds with a filed dose
Large screens that a line does not name were inactive; ! = not active in a repeat. A selection: hits, their analogues and other compounds. The true share with any hit is near 19%. Unless noted, calls come from the whole dose curve; as a rule, active = well fitted curve in the direction sought with a large enough effect; inconclusive = small, poorly fitted or top-dose-only effect, or another doubt; inactive = no such curve, though single readings can be large; an effect the other way counts as inactive or inconclusive.

CCN(CC(=O)NCc1cccs1)CC(=O)Nc1ccccc1C	Pf growth 96h inconclusive (no result: Shiga toxin inh, Cycloheximide cs)
Cn1nc(C(=O)OCc2ccc(Br)cc2F)c2ccccc2c1=O	none
Cc1ccc(-c2cc(C(=O)NCCCN3CCOCC3)no2)cc1	Pf growth 48h inconclusive (no result: Pf growth 96h)
Cc1ccc2cc(NC(=O)c3cccc(F)c3)ccc2n1	Shiga toxin inh 75, Cycloheximide cs 39
COc1ccc(C2N(C(=O)c3ccccc3)CCN2C(=O)c2ccc(C)cc2)cc1 (configuration not stated)	Pf growth 96h inconclusive (no result: Pf growth 48h)
CN(C)CCNC(=O)/C(=C/c1ccc(-c2ccc(Cl)cc2Cl)o1)NC(=O)c1ccccc1	Pf growth 48h 12µM
O=C(Cn1cnc2ccccc2c1=O)c1ccc(Br)cc1	Pf growth 96h inconclusive, Shiga toxin inh 45, Cycloheximide cs 28
Cc1nc(-c2ccccc2)[nH]c(=O)c1Oc1ccc(Cl)cc1Cl	none
CNc1nc(-c2ccc3c(c2)CCN3C(=O)c2ccccc2F)cs1	Pf growth 48h inconclusive, Shiga toxin inh 95, Cycloheximide cs 54
Cc1nc2nc(-c3ccc(F)cc3)cn2nc1C	Cycloheximide cs 32
CC(=O)Oc1ccc(C(=O)Nc2ccc3c(c2)OCCO3)cc1	Pf growth 96h inconclusive, Cycloheximide cs 25.9 (no result: Shiga toxin inh)
COCCCNC(=O)C1CCC(=O)N1Cc1ccccc1Cl (configuration not stated)	Pf growth 96h 11.7µM
C[C@H](NC(=O)[C@@H]1CSC2c3ccccc3C(=O)N21)C(=O)NC1CCCCC1 (some centres not stated)	Pf growth 96h inconclusive
COc1ccc(C2CC(=O)c3cnc(N4CCc5ccccc54)nc3C2)c(OC)c1 (configuration not stated)	none (no result: AMA1-RON2 inh)
Cn1cc2cccc([N+](=O)[O-])c2n1	Pf growth 48h inconclusive
O=C(CCCCCNC(=O)N1CCn2c1nc1ccccc12)NCCc1ccccc1	Pf growth 48h inconclusive, Pf growth 96h 7.38µM
Cc1ccc(NC(=O)c2ccc(S(=O)(=O)NCc3cccnc3)cc2)cc1C	Pf growth 96h inconclusive
C=C1C(=O)O[C@@H]2C[C@@H](C)[C@@H]3C4OC4C(=O)[C@@]3(C)[C@@H](O)[C@H]12 (some centres not stated)	Pf growth 48h 3.3µM, Pf growth 96h 3.3µM
CC(C)c1onc(C(=O)N2CCC(C(N)=O)CC2)c1[N+](=O)[O-]	Pf growth 48h inconclusive, Pf growth 96h inconclusive
COc1ccccc1CN1C[C@@H]2C[C@@H](c3cccc(C)c3)N3CCC[C@@]23C1=O	Pf growth 48h inconclusive, Pf growth 96h 10µM
N#CN1C2CCC1CC(O)(c1ccccc1)C2 (configuration not stated)	none (no result: Pf growth 48h, Pf growth 96h, Shiga toxin inh, SARS PLpro yeast, Cycloheximide cs)
CCC(=O)Nc1nc2ccccc2n1Cc1ccccc1	Pf growth 48h inconclusive, Pf growth 96h inconclusive
O=C(Nc1ccc(N2CCOCC2)cc1)c1ccc(Cl)c(S(=O)(=O)N2CCCCC2)c1	Pf growth 48h 10µM, Pf growth 96h inconclusive (no result: Shiga toxin inh, Cycloheximide cs)
Cc1cccc(NC(=O)C(CC(C)C)NC(=O)C2CCC(C)CC2)n1 (configuration not stated)	Pf growth 96h inconclusive
CC(C)c1ccc(NC(=O)C2CSC3(C)CCC(=O)N23)cc1 (configuration not stated)	none
Nc1ccc(O)c2c(=O)cc(-c3ccccc3Cl)oc12	Shiga toxin inh 61, Cycloheximide cs 45!
Cc1cccc(COc2ccccc2C(=O)NC2CCC(O)CC2)c1 (configuration not stated)	Pf growth 48h inconclusive, SARS PLpro yeast inconclusive (no result: Shiga toxin inh, Cycloheximide cs)
CC1=NN(C(N)=S)C(=O)C1N=Nc1ccccc1 (configuration not stated)	Pf growth 48h inconclusive
CNCCOc1ccccc1OC(C)C	Pf growth 96h 10µM
O=C(NCc1ccccc1)c1onc(CSc2ccccn2)c1C(=O)NCc1ccccc1	none
O=C(Nc1cccc(Cl)c1)OC1CCCCc2cccnc21 (configuration not stated)	Pf growth 48h 3.7µM
COc1ccc(S(=O)(=O)Nc2cccc(C(C)=O)c2)cc1Br	none
Cc1ccc(NC(=O)Nc2c(Cl)cccc2Cl)cn1	none
Cc1cccc(C)c1NC(=O)COC(=O)c1cc[n+]([O-])cc1	none (no result: Shiga toxin inh, Cycloheximide cs)
COc1ccc(C(CNC(=O)c2cccc(NS(=O)(=O)c3ccc(C)c(F)c3)c2)N(C)C)cc1 (configuration not stated)	Pf growth 48h inconclusive, Pf growth 96h 12µM (no result: Shiga toxin inh, Cycloheximide cs)
CC(C)(C)NC(=O)Nc1ccc(Br)cc1	Shiga toxin inh 83, Cycloheximide cs 39
CCCCCCCCC(c1nc2ccccc2[nH]1)N1CCN=C1c1cc2ccccc2[nH]1 (configuration not stated)	none (no result: Pf growth 48h, Pf growth 96h, Shiga toxin inh, SARS PLpro yeast, Cycloheximide cs)
COCCC1CCCCN1C(=O)c1cc(COc2ccc(C)nc2)on1 (configuration not stated)	Pf growth 96h inconclusive, Cycloheximide cs 49
COc1cc(OC)cc(Oc2ccc(S(=O)(=O)N3CCCCC3)cc2[N+](=O)[O-])c1	Pf growth 48h 8.3µM, Pf growth 96h inconclusive
C/C(=N/NC(=O)c1ccc(Cl)cc1Cl)c1cccnc1	Cycloheximide cs 29
Cc1ccc(Cn2nc(C)cc2C(=O)Nc2ccccc2Cl)cc1	Shiga toxin inh 147, Cycloheximide cs 59
Cc1cc(C(=O)N/N=C/c2ccc(N(C)C)o2)cs1	none
Cc1ccc(C(=O)O)cc1NC(=O)Nc1cccc2ccccc12	Pf growth 96h 2.62µM
COc1cc2c(cc1NC(=O)COC(=O)[C@@H](NS(=O)(=O)c1cccc(Cl)c1)C(C)C)oc1ccccc12	Cycloheximide cs 13
C[C@H]1CN([C@@H](C)CO)S(=O)(=O)c2ccc(Br)cc2O[C@H]1CN(C)C(=O)C1CCC1	none (no result: Pf growth 48h, Pf growth 96h, Shiga toxin inh, SARS PLpro yeast, Cycloheximide cs)
O=C(CCc1nc(-c2ccccc2)no1)NCc1ccccc1CN1CCOCC1	Pf growth 96h inconclusive (no result: Shiga toxin inh, Cycloheximide cs)
COc1ccc(C2=NOC(COc3ccc([N+](=O)[O-])cc3)C2)cc1 (configuration not stated)	none
N/C(=N\c1nc2ccccc2o1)NC(=O)c1ccc(F)cc1	Shiga toxin inh 72.2, Cycloheximide cs 31.9
CCCC(=O)NC(=S)Nc1ccc(N2CCOCC2)c(Cl)c1	Pf growth 48h inconclusive, Pf growth 96h 12µM, Shiga toxin inh 44, Cycloheximide cs 19
COc1ccc(N2CCN(C(=O)COC(=O)Cc3cccc(OC)c3)CC2)cc1	Pf growth 48h inconclusive (no result: Shiga toxin inh, Cycloheximide cs)
COc1cc(C(C)=NNC(=O)c2ccncc2)ccc1O	none (no result: Pf growth 48h, Pf growth 96h, Shiga toxin inh, SARS PLpro yeast, Cycloheximide cs)
CCOC(=O)/C(C#N)=C/c1c(N2CCN(CC)CC2)nc2c(C)cccn2c1=O	none
CCOC(=O)Cn1cc(C(=O)c2ccco2)c2ccccc21	none
COc1cccc(C2C3=C(CCCC3=O)Nc3[nH]n(-c4ccccc4)c(=O)c32)c1 (configuration not stated)	none
Cc1cccc(Nc2nc(N)c([N+](=O)[O-])c(N3CCN(C)CC3)n2)c1	Pf growth 48h inconclusive, Pf growth 96h inconclusive
COc1ccc(Cc2c3cc(OC)c(OC)cc3cc[n+]2C)cc1OC	Pf growth 48h inconclusive, Pf growth 96h 8.28µM
Cc1[nH]c2ccccc2c1/C=N/NC(=S)NC(C)C	Pf growth 96h inconclusive
C/C(=N\N1CCN(c2ccccc2)CC1)c1ccccc1O	Pf growth 96h inconclusive, Cycloheximide cs 23
CCOc1ccc(C2C(C#N)=C(N)SC(N)=C2C#N)cc1OCC	Pf growth 48h inconclusive
